Most compounds without a hit are left out; they make up all but 2.3% or so of the library.
CHO-K1 Ca antag – M1 antagonist counterscreen hit in parental CHO-K1 cells. ATP-induced calcium, Fluo-8 fluorescence. inhibition, % at 3 µM. hit rate 0.6% among 360,000. AID 602250;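 active means inhibition above a per-plate cutoff, the plate's mean sample inhibition plus 3 SD, cut at about 24% in these data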
M1 ag parental – M1 agonist counterscreen hit in parental CHO-K1 cells | hit rate 0.48% among 360,000 | Fluo-8 calcium fluorescence; scaled to maximal ATP response, vehicle zero | AID 602248 | activation, % at 3 µM; in the data active means activation above about 15%;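 further: untransfected CHO-K1 host cells lacking M1 receptor as counterscreen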
M1 PAM parental – counter-screen for M1 PAMs: effect in parental CHO-K1 cells; hit rate 0.02% among 360,000; ATP EC20, Fluo-8 calcium fluorescence; 0% at ATP EC20, 100% at ATP max; AID 602247; activation, % at 3 µM;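 active means activation above the run cutoff, the mean activation of all test compounds plus 3 SD, cut at about 40% in these data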;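 further: peak over basal fluorescence ratio in a 140 s read after ATP addition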
CHRM1 antagonist – human CHRM1 antagonism; CHO-K1 hM1, Fluo-8 calcium fluorescence, ACh EC80 antagonist; P11229; inhibition, % at 3 µM; hit rate 1.3% among 360,000;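 active means percent inhibition above its own plate's cutoff, namely the mean of that plate's compound wells plus 3 SD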;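 further: peak over basal fluorescence ratio during 140 s after agonist addition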
Target sequence (P11229 whole entry, looked up): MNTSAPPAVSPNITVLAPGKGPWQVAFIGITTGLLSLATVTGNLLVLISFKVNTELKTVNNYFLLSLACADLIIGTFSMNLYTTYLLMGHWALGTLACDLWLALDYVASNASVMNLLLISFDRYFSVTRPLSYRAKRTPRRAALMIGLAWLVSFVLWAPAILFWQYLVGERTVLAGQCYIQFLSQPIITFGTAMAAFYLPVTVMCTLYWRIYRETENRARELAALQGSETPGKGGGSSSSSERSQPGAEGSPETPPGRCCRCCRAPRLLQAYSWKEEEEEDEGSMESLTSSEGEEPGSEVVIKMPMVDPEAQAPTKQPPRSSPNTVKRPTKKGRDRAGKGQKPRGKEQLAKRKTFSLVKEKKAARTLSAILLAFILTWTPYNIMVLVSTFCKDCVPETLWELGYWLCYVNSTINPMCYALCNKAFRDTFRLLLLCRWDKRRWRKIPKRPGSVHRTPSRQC
M1 ag – human M1 muscarinic receptor agonism; P11229; CHO-K1 hM1, Fluo-8 calcium fluorescence, agonist mode; 0% DMSO, 100% acetylcholine EC100; activation, % at 3 µM; hit rate 0.33% among 360,000; AID 588814;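 active means activation above the run's mean compound activation plus 3 SD, cut at about 16% in these data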;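 further: peak over basal fluorescence ratio within a 140 s kinetic read after compound addition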
CHRM1 PAM – human CHRM1 positive allosteric modulation; CHO-K1 hM1, Fluo-8 calcium fluorescence, ACh EC20; 0% = ACh EC20, 100% = maximal ACh; activation, % at 3 µM; hit rate 0.088% among 360,000; in the data active means activation above about 19%, passing the limit was not always enough
Large screens that a line does not name were inactive; ! = not confirmed by another sample.

O=C(NCc1cc2ccccc2[nH]1)C1CCC(=O)N(CCCN2CCCC2=O)C1 (centres undefined)	none
O=C(COc1cccc(F)c1)NNC(=O)Cc1ccc(Br)cc1	none
Oc1ccccc1N=Cc1c(O)ccc2oc3c(c12)CCCC3	M1 ag parental 16
CCCn1nnnc1NCc1ccc(N2CCCC2)cc1	CHRM1 antagonist 57.7
CN(C)CCN1CCN(C2CN(Cc3ccc([N+](=O)[O-])cc3)S(=O)(=O)C2)CC1 (centres undefined)	none
COc1ccc(S(=O)(=O)NCC2CCCO2)c(Cl)c1Cl (centres undefined)	none
COc1ccc(C2/C=C\CN(C(=O)C3CCCC3)CC(=O)N2Cc2ccc(F)cc2)cc1 (centres undefined)	CHRM1 PAM 31.6
O=C1C=C(N2CCCCCC2)C(=O)N1c1ccc(Cl)cc1	CHRM1 antagonist 80.5
Cc1nc2c(OCc3ccc(C#N)cc3)cccn2c1N(C)Cc1cccs1	CHRM1 antagonist 45
Cc1ccc(C(=O)Nc2cccc(S(=O)(=O)N3CCCCC3)c2)cc1S(=O)(=O)N1CCOCC1	none
CCC1=Nc2cc(C(=O)O)ccc2Sc2ccc(Cl)cc21	none
CCN(C(=O)CSc1nnc(-c2ccco2)n1Cc1ccccc1)C1CCS(=O)(=O)C1 (centres undefined)	CHRM1 PAM 26.9
O=C(NCCO)c1ccc2nc(-c3ccco3)c(-c3ccco3)nc2c1	none
CCCC(O)(CCN1CCOCC1)c1ccc(Br)cc1 (centres undefined)	CHRM1 antagonist 78
CS(=O)(=O)N1CCN(C(=O)C2c3ccccc3Oc3ccccc32)CC1	CHRM1 antagonist 47
CC(C)[C@@H](C(=O)N1CCN(C(=O)OC(C)(C)C)CC1)n1cc(CCO)nn1	none
CC(=O)c1c(C)nn(CC(=O)NC2CCCN(Cc3ccc(CC(C)C)cc3)C2)c1C (centres undefined)	CHRM1 antagonist 47
Cc1ccc(S(=O)(=O)Nc2ccc(Oc3cccnc3)nc2)cc1	none
COc1cccc(/C=C2\SC(=S)N(CCCC(=O)N3CCCCC3CCO)C2=O)c1 (centres undefined)	M1 ag parental 15
CCOC(=O)c1ccc(N2C(=O)CC(N3CCCC(C)C3)C2=O)cc1 (centres undefined)	none
O=C(C(=NNc1ccccc1)C(=S)Nc1ccccc1)c1ccccc1	none
CCOC(=O)c1cnc(Cc2ccccc2)[nH]c1=O	CHRM1 antagonist 25
O=C(CSCc1cc(=O)n2ccsc2n1)Nc1ccc(F)cc1	none
O=C(Nc1nc(-c2cc(F)ccc2F)cs1)c1cccc(N2C(=O)CCC2=O)c1	CHO-K1 Ca antag 31.9
CN(CC(=O)Nc1ccc(C(N)=O)cc1)CC(=O)Nc1ccccc1Br	none
CC1CN(Cc2nc3c(c(=O)n(C)c(=O)n3C)n2CCN2CCOCC2)CC(C)O1 (centres undefined)	none
CCCCNC(=O)N1CCN(Cc2ccc(F)cc2)CC1	none
Oc1ccc(Br)cc1-c1cc(-c2ccccc2F)[nH]n1	CHO-K1 Ca antag 26
N#C/C(=C/c1ccc(N2CCOCC2)o1)C(=O)Nc1ccccc1	M1 ag parental 61, M1 ag 50
CCc1nnc(NC(=O)C2CC(=O)N(c3ccc(C)cc3)C2)s1 (centres undefined)	CHO-K1 Ca antag 24
COc1ccc2noc3c2c1C(=O)c1ccccc1-3	CHO-K1 Ca antag 26, M1 ag parental 22, M1 ag 72
CCOC(=O)C1CCCN(C(=S)Nc2ccc(Nc3ccccc3)cc2)C1 (centres undefined)	CHRM1 antagonist 80, M1 ag 78
CC1CC(C)CN(C(C(=O)NC2CCCCC2)c2cc3ccccc3o2)C1 (centres undefined)	none
COc1cccc(CN2CCN(C(c3ccccc3)c3ccccc3)CC2)c1O	CHRM1 antagonist 91
CC(=O)c1cccc(NC(=O)Nc2ccc3c(c2)OCO3)c1	none
CC(=O)c1cccc(CN(C)CC2CCCN(CCc3ccccc3C)C2)c1 (centres undefined)	CHRM1 antagonist 99.8
Cc1cc(C)c(S(=O)(=O)Nc2cc(C)on2)c(C)c1	none
Cc1ccc(S(=O)(=O)N(C)C)cc1NC(=O)COc1ccccc1C(=O)Nc1ccccc1	none
O=C(C/C=N\OCc1ccc([N+](=O)[O-])cc1)Nc1ccc(F)cc1F	M1 ag parental 29
COc1cccc(C(C)(O)c2nc(-c3cccc(C(C)C)c3)cs2)c1 (centres undefined)	none
COC(=O)c1sc(C(F)(F)F)c(-c2ccccc2)c1S(=O)(=O)N1CCOCC1	none
O=C(COc1c(F)c(F)cc(F)c1F)NC(=O)NC1CCCC1	CHRM1 antagonist 31.0
COc1ccc(C(CNC(=O)Cc2c(F)cccc2Cl)N2CCCCC2)cc1 (centres undefined)	CHRM1 antagonist 68.2
CCN1CCN(CC(=O)Nc2ccc(S(=O)(=O)N3C(C)CCCC3C)cc2)CC1 (centres undefined)	CHRM1 antagonist 24
COC(=O)c1ccc(COC(=O)CNC(=O)c2cccs2)cc1	none
N#Cc1cc2nc(O)c(O)nc2cc1[N+](=O)[O-]	none
Cc1c(P(=S)(c2ccccc2)c2ccccc2)[n+]2ccccc2n1CCc1ccccc1	CHRM1 antagonist 47
Cn1c(CN2CCN(c3cccc(Cl)c3)CC2)nc2ccccc21	CHRM1 antagonist 26
CCC(Oc1ccccc1)C(=O)Nc1ccc(S(=O)(=O)Nc2ncccn2)cc1 (centres undefined)	none
CC(C)(C)n1nc2c(c1NC(=O)c1ccc([N+](=O)[O-])cc1)CS(=O)(=O)C2	none
CC(C)C(C(=O)NCC1CCCO1)N(CC1CCCO1)C(=O)CNS(=O)(=O)c1ccccc1 (centres undefined)	none
CCc1ccc2c(c1)C(=O)C(=O)N2CCS(=O)(=O)c1ccccc1	none
CCOCCCNC(=O)NC(=O)CN1CCN(S(=O)(=O)c2ccc3c(c2)OCCO3)CC1	none
Cc1nnc(SCC(=O)Nc2ncc(S(=O)(=O)c3ccc([N+](=O)[O-])cc3)s2)s1	M1 PAM parental 43.8
CC(C)CC1Nc2ncnc(N3CCN(c4ccccn4)CC3)c2N(Cc2ccc(Br)cc2)C1=O (centres undefined)	CHRM1 antagonist 40.1!
CCOC(=O)CN(Cc1sccc1C)C(=O)Nc1ccc(OC)cc1OC	CHO-K1 Ca antag 25
CC(=O)Nc1ccc(NC(=O)C2CCCN2C(=O)Nc2ccc(F)c([N+](=O)[O-])c2)cc1 (centres undefined)	none
COc1ccc(CCNc2ncnc3[nH]ncc23)cc1OC	none
C=CCNCc1ccccc1[N+](=O)[O-]	none
O=C(CN1c2cccc3cccc(c23)S1(=O)=O)NCc1ccc(Cl)cc1	none
